# Test results published in ChEMBL document CHEMBL1157539, “Thousands of chemical starting points for antimalarial lead identification” (Nature, 2010).
# In all, about 13,000 compounds were measured (“IFI”: median about 4, highest 2% from about 17 on). This excerpt belongs to a sample that is enriched for the highest values.
# Test: GSK_TCMDC: Inhibition Frequency Index (IFI). The number of non-kinase HTS assays where a compound showed > 50 % inhibition, expressed as a percentage of the number of such assays in which the compound was tested
# Assay type: functional
row,Compound,IFI [%]
1,CCOC(=O)c1c(CNc2ccncc2)n(C)c2cc(Br)c(OC(C)=O)cc12,0.74
2,CC(C)CCN1CCC(Oc2ccc(NC(=O)c3cccs3)cc2Cl)CC1,8.06
3,Oc1ccc(-c2cc(COc3ccccc3C(F)(F)F)c(C3=CCNCC3)cc2COc2ccccc2C(F)(F)F)cc1,17.3
4,COc1ccc(NS(=O)(=O)c2ccc(C(=O)Nc3ccc(C(F)(F)F)cc3)cc2)cc1N1CCN(CC2CC2)CC1,2.1
5,CC(C)(C)N1CCC(N(Cc2ccc(-c3ccc(C(F)(F)F)cc3)cc2)C(=O)Cn2c(CCc3cccc(F)c3F)nc(=O)c3cccnc32)CC1,16.7
6,CCCCNc1c(C(=O)OCC)c(C)nc2c1[nH]c1ccccc12,2.17
7,O=C(NCC1CCC(CNCCc2ccccc2)CC1)Nc1ccc(Cl)c(Cl)c1 (stereo unspecified),0.72
8,CC(C)Oc1cc(-c2ccc(S(C)(=O)=O)cc2)nc(N(Cc2cccc(F)c2F)Cc2cccc(F)c2F)n1,0
9,O=C(Nc1ccc(Cl)c(C(F)(F)F)c1)N[C@H]1CCN(CCCCCNC(=O)C2CC2c2ccc(Cl)c(Cl)c2)C1 (stereo partly specified),12.2
10,CC(C)c1ccc(NC(=O)NCC2CCCN(CCCCCNC(=O)/C=C/c3ccc(Cl)c(Cl)c3)C2)cc1 (stereo unspecified),12.1
11,COc1ccccc1CN1CCC(CNC(=O)c2cc(-c3ccc(N(C)C)cc3)cs2)C1 (stereo unspecified),13.7
12,Oc1ccc(CCNc2nc(NCCCOc3ccccc3-c3ccc(C(F)(F)F)cc3)nc(N3CCNCC3)n2)cc1,17.2
13,Cc1[nH]cnc1CSCCN/C(=N\C#N)NCCCCCCCCN/C(=N/C#N)NCCSCc1nc[nH]c1C,1.49
14,Cc1ccc(C(C(=O)Nc2ccc(N3CCNCC3)c(Cl)c2)c2ccccc2)cc1 (stereo unspecified),18.6
15,CN1CCN(c2ccc(Nc3c(C(N)=O)cnc4cc(-c5ccoc5)ccc34)cc2)CC1,4.73
16,CN(C)CCN(Cc1ccc(-c2ccc(CNCCc3ccccc3)cc2)nc1)C(=O)CCC1CCCC1,8.33
17,CC(C)N1CCN(C(CN2CCN(CCCOc3ccccc3-c3ccccc3)CC2)c2ccc(F)cc2)CC1 (stereo unspecified),13.5
18,O=C(NCCCCN1CCC(c2ccc3c(c2OCCN2CCCC2=O)CCCC3)CC1)c1ccc(-c2ccc(C(F)(F)F)cc2)cc1,9.65
19,Cc1cc(=O)c(-c2ccc(Oc3cccc(OC(F)(F)F)c3)cc2)c(C)[nH]1,3.76
20,Cc1cc2nc(N/C(N)=N/C(=O)NC3CCCCC3)nc(C)c2cc1C,9.38
21,Cc1ccc(-c2nn3c(O)c4c(nc3c2C)CCCC4)cc1,0.88

row,Compound,IFI [%]
1,Ic1cc(CNC2CCCCC2)ccc1OCc1cccc(COc2ccc(CNC3CCCCC3)cc2I)c1,10.1
2,CCCCCCN1CCCN(Cc2ccc(C(=O)Nc3ccc(C(C)C)cc3)cc2)CC1,19.7
3,N#Cc1ccc(-c2ccc(C(=O)NCCCCN3CCC(c4ccc5c(c4OCC(N)=O)CCCC5)CC3)cc2)cc1,3.54
4,CC[C@H](C)CNCc1ccc(OCc2cccc(COc3ccc(CNC[C@@H](C)CC)cc3I)c2)c(I)c1,15.3
5,CN1CCCN(c2ccnc3cc4c(cc23)N(C(=O)c2ccc(Cl)cc2Cl)CC4)CC1,0.72
6,COc1ccc(-n2cc(C(=O)c3cc(Br)ccc3O)cc(C#N)c2=O)cc1Cl,14.8
7,NS(=O)(=O)c1cccc(Nc2nc(N[C@@H]3CCNC3)nc3cc[nH]c(=O)c23)c1,18.2
8,CCc1ccc(-n2cc(C(=O)c3cc(Br)ccc3O)cc(C#N)c2=O)cc1,15.9
9,N#Cc1cccc(CN2CCCN(Cc3ccc(C(=O)Nc4ccc(Cl)cc4)cc3)CC2)c1,7.87
10,CCOc1ccc2c(=NN=Cc3ccccc3OC)cc(C)[nH]c2c1,3.62
11,CCNc1cc(C)nc(Nc2ccccc2)n1,2.94
12,CN1CC[C@@H](Oc2cc(NC(=O)Nc3ccc(Cl)c(C(F)(F)F)c3)ccc2Cl)C1,7.63
13,Cc1ccc(CNC(=O)[C@H](CCCN)Nc2cc(C)nc(NCC3CCCCC3)n2)cc1,4.88
14,CCCCCCCOc1ccc(NC(=O)Nc2ccc(Cn3ncc(N4CCCNCC4)c(Cl)c3=O)cc2)cc1,19.1
15,CCCCOc1ccc(CNCCCCCCNCc2ccc(OCCCC)c3ccccc23)c2ccccc12,17.8
16,NCC1CCCN1Cc1cccc(-c2ccc(-c3nc4ccccc4[nH]3)s2)c1 (stereo unspecified),0.97
17,Cc1ccc(C2(CN3CCC(NC(=O)c4n[nH]cc4Cl)CC3)CCCCC2)cc1,8.33
18,CC(Cc1ccc(OCCN2CCN(c3cccc(C(F)(F)F)c3)CC2)cc1)NCC(O)c1cccc(C(F)(F)F)c1 (stereo unspecified),10.8
19,CN(c1ccccc1)c1ccnc(NC(=N)Nc2ccc(Cl)cc2)n1,18.4
20,COc1cc(NCCCNCc2cn(Cc3cc(Br)cc(Br)c3)c3ccccc23)nc2ccccc12,17.4
